# Screening data (PubChem BioAssay)
# Compounds with a hit are over-represented: about 19% of the library has one in this group of screens.
# TDP1 cell CPT – growth inhibition of DT40 Tdp1-/-;hTDP1 cells with camptothecin (screen for TDP1 inhibitors); chicken DT40 Tdp1-/-;hTDP1 cells + 20 nM CPT, ATP luminescence, 48 h; Potency, µM (top dose mostly 46.2 µM), for inactives: at the highest dose activity change, negative = growth inhibition, usual class: inhibitors; 420,000 compounds, 12% hits; AID 686979; further: potency means the concentration at half of the fitted maximal effect; on the % scale 0 is the no-effect control and ±100 the full control effect; nearly all actives have a fitted effect of over 55% in size
#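 Cell growth measured by CellTiter-Glo luminescence after a minimum 48 h, 37 C compound exposure with 20 nM CPT in Tdp1-knockout DT40 cells stably expressing hTDP1, seeded 400/well; qHTS titration format.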
# TDP1 cell noCPT – qHTS for Inhibitors of human tyrosyl-DNA phosphodiesterase 1 (TDP1): qHTS in cells in absence of CPT. DT40 Tdp1-/- hTDP1 cells, no CPT, ATP luminescence, 48 h. Potency, µM (series often up to 46.2 µM), inactives show top-dose activity change, negative = growth inhibition, usual class: inhibitors. 420,000 compounds, 15% hits; further: potency means the concentration at half of the fitted maximal effect; on the % scale 0 is the no-effect control and ±100 the full control effect; nearly all actives have a fitted effect of over 55% in size
#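 Cells were dispensed at 400 per well, compounds added by pin tool, plates incubated ≥48 hr at 37 °C, then CellTiter-Glo added for 30 min at room temperature before luminescence reading. Line: DT40 Tdp1-/- complemented with hTDP1; camptothecin omitted.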
# TGFb SMAD3 inh – blocks TGF-b signaling; HepG2 CAGA-GFP TGF-b/SMAD3 reporter, GFP fluorescence, 18 h; TGF-beta stimulated, 500 pg/mL final; Potency, µM (top dose mostly 46.1 µM), without a hit: at the top dose activity, negative = inhibition, hits mostly inhibitors; 410,000 compounds, 1.2% hits; AID 588855; further: potency means the concentration at half of the fitted maximal effect; on the % scale 0 is the no-effect control and ±100 the full control effect; nearly all actives have a fitted effect of over 65% in size
#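 HEPG2 CAGA-GFP reporter cells (1000/well, DMEM with 1% FBS) received compounds, then recombinant TGF-beta at 500 pg/mL final for 18 hours at 37 degrees C. Per-cell GFP summed per well was normalised to unstimulated and stimulated DMSO controls before curve fitting.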
# IL1B secr inh – inhibitors of inflammasome signaling (IL-1 beta secretion). THP-1 LPS/ATP IL-1B secretion, AlphaLISA, 16 h; hits give low values. activity change, % at 57.5 µM. 360,000 compounds, 4.7% hits; in the data active means activity change below about -50%; inconclusive means mostly about -30% to -49%; further: on the % scale 0 is the no-effect control and ±100 the full control effect
#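 THP-1 cells pretreated 1 hr with compounds (up to 57.5 uM final), then stimulated with LPS (250 ng/mL final) plus ATP (1.25 mM final); secreted IL-1B measured by AlphaLISA after 16 hr, decreased signal indicating inhibition.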
# TDP1 inh – blocks human tyrosyl-DNA phosphodiesterase 1; Q9NUW8; recombinant TDP1, AlphaScreen DNA substrate cleavage; Potency, µM (titrated, usually from 130 µM), for the others: at the top dose activity change, negative = inhibition, actives largely listed as inhibitors; 350,000 compounds, 0.28% hits; AID 485290; further: potency means the concentration at half of the fitted maximal effect; on the % scale 0 is the no-effect control and ±100 the full control effect; nearly all actives have a fitted effect of over 40% in size
# Target sequence (Q9NUW8 whole entry, looked up): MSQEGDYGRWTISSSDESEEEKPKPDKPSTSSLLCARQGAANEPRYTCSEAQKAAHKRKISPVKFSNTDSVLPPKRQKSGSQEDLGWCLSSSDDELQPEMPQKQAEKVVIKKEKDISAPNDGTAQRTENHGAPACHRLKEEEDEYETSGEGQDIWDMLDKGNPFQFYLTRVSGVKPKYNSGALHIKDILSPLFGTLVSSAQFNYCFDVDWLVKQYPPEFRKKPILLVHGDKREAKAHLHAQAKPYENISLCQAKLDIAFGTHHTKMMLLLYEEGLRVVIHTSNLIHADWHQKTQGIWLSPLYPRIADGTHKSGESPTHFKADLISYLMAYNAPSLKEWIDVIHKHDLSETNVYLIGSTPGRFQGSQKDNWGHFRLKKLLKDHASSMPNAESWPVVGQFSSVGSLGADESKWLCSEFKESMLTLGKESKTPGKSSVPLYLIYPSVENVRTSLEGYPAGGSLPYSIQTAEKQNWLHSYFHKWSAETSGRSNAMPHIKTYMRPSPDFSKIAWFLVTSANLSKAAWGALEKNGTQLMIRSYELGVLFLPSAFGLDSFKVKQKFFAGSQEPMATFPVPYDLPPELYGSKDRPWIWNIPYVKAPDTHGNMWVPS
#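 E. coli-derived human Tdp1, 1 nM final. Cpd preinc 15 min RT; substrate 15 nM final, 5 min RT; AS bead mix 10 ug/ml final, 10 min RT. Signal loss = tyrosine-FITC cleavage. No-enzyme wells = max signal.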
# HepG2 tox – counter-screen for TGF-b inhibitors: cytotoxicity in HepG2 cells | HepG2 CAGA-GFP viability, ATP luminescence, 18 h | Potency, µM (titrated, usually from 46.1 µM), for the others: top-dose activity change, negative = cytotoxicity, actives largely listed as cytotoxic | 410,000 compounds, 0.76% hits; further: potency means the concentration at half of the fitted maximal effect
#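 CellTiter-Glo luminescence gave cytotoxicity after 18 hours at 37 degrees C. The cells were HepG2 CAGA-GFP in 1% FBS DMEM, stimulated with 500 pg/mL TGF-beta after compound addition. %Activity was normalised to no-cell wells (complete cell-killing) and DMSO (no toxicity), and curves were fitted and classified.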
# Starred values were filed as active, the others as inactive; ? = inconclusive; . = no result given; [ ] = another dose, or the depositor's remark. Unless noted, the call rests on the fitted dose curve; in most records, active means well fitted curve in the direction sought with a large enough effect; inconclusive means small, poorly fitted or top-dose-only effect, or another doubt; inactive means no such curve, though single readings can be large; an effect the other way counts as inactive or inconclusive.
SMILES,TDP1 cell CPT,TDP1 cell noCPT,TGFb SMAD3 inh,IL1B secr inh,TDP1 inh,HepG2 tox
O=C(NCc1ccc(F)cc1)c1ccc(Nc2nc3ccccc3n3nnnc23)cc1,21µM*,15µM*,-4%,.,5%,3%
Cc1cccc(NS(=O)(=O)c2ccc3c(c2)OCC(C(=O)N2CCCC2)O3)c1C (centres undefined),?,?,-10%,.,8%,-21%
CC(=O)NC1=NN(C(C)=O)C(C)(c2ccccc2)S1 (centres undefined),5.8µM*,5.8µM*,1%,23,.,-20%
O=C(c1cccc(N2CCCC2=O)c1)N1CCN(c2cccc(Cl)c2)CC1,?,3.3µM*,?,4,0%,-33%
Cc1ccc(C(=O)Nc2c(-c3ccccc3)nc3ccccn23)cc1,-30%,-23%,?,.,-3%,-3%
COc1ccc(C)cc1S(=O)(=O)N(CC(=O)Nc1cc([N+](=O)[O-])ccc1C)c1ccc(C)c(C)c1,8.2µM*,10µM*,-1%,0,1%,1%
c1ccc2c(c1)c1ccccc1n1c(-c3ccc4c(c3)OCO4)nnc21,?,21µM*,-2%,-57*,-1%,1%
Nc1c(C(=O)Nc2ccc3c(c2)OCCO3)nnn1CCc1ccccc1,4.6µM*,3.3µM*,?,-2,7%,-45%
O=C(CNc1ccc(F)cc1Cl)Nc1cccc(S(=O)(=O)N2CCCCC2)c1,?,?,?,?,0%,-37%
CC(CCC(=O)O)C1CCC2C3CC[C@H]4CC(O)CC[C@@]4(C)C3C=C[C@]12C (some centres undefined),?,?,.,.,7%[56.1 µM],.
CCOc1cc(C#N)c(NC(=O)c2ccc(OC)c(S(=O)(=O)N3CCN(c4ccccc4)CC3)c2)cc1OCC,?,?,0%,.,5%,-42%
CN1CCN(S(=O)(=O)c2ccc(N3CCN(S(=O)(=O)/C=C/c4ccccc4)CC3)nc2)CC1,18µM*,?,0%,-8,5%,-60%
CC(C)(C)c1ccc([C@@H](O)CCCN2CCC(C(O)(c3ccccc3)c3ccccc3)CC2)cc1,.,.,.,.,6%[56.1 µM],.
CCOc1ccc(Oc2ccccc2NC(=O)CN2C(=O)NC3(CCCC3)C2=O)cc1,?,?,-27%,0,-2%,-28%
Cc1cc(C)nc(NS(=O)(=O)c2ccc(NC(=O)c3ccccc3O)cc2)n1,-11%,-3%,-1%,.,.,-3%
Cc1ccc2cc(C#N)c(NCc3ccco3)nc2c1,23µM*,?,0%,13,-3%,2%
COc1ccc(NC(=O)COc2cc(C)cc(C)c2)cc1S(=O)(=O)N1CCCCC1,7.3µM*,8.2µM*,-24%,-8,-9%[0.505 µM],6%
C=CCc1ccc(O)c(-c2cc(CC=C)ccc2O)c1,15µM*,21µM*,?,14,8%,-73%
Cc1cccc(N2CCN(c3ncnc4c3c(-c3ccccc3)cn4-c3ccccc3)CC2C)c1 (centres undefined),?,?,?,.,5%,-11%
Cc1ccc(-c2c[n+](CC(=O)Nc3ccccc3C)c3n2CCC3)cc1,?,?,-2%,-53*,1%,0%
CCCCN(Cc1cc2cc(OC)ccc2[nH]c1=O)S(=O)(=O)c1ccc(C)cc1,10µM*,7.3µM*,-13%,-20,.,-18%
COC(=O)c1cccc(NC(=O)c2ccc3c(c2)C(=O)N(C(C)(C)C)C3=O)c1,-5%,?,2%,-54*,.,1%
O=C(CCCCCCCCC(=O)N1CCCCC1)N1CCCCC1,?,?,-26%,27,.,-6%
COc1ccc(CC(N)c2csc(Nc3cc(Oc4ccccc4)ncn3)n2)cc1 (centres undefined),16µM*,12µM*,?,.,.,18µM*
CCOc1ccc(S(=O)(=O)N2CCN(C(=O)c3oc4ccc(OC)cc4c3C)CC2)cc1,?,?,5%,?,3%,-3%
SMILES,TDP1 cell CPT,TDP1 cell noCPT,TGFb SMAD3 inh,IL1B secr inh,TDP1 inh,HepG2 tox
Oc1ccccc1/C=N/Nc1ccnc(SCc2ccccc2)n1,0.065µM*,0.082µM*,-3%,35,-3%,-18%
CCOC(=O)c1ccc(NC(=O)c2ccc(=O)n(Cc3cccc(C)c3)c2)cc1,21µM*,16µM*,-18%,.,3%,-41%
O=C1[C@H]2[C@H]3[C@H](O)[C@H](O)C/C(=N/OCc4ccccc4)[C@@H]3CC[C@@H]2C(=O)N1c1cccc(Oc2ccccc2)c1,.,.,.,.,6%[21 µM],.
CC(O)C(NS(=O)(=O)c1ccc(Cl)cc1)C(=O)OCCOc1ccc(F)cc1 (centres undefined),?,?,?,6,.,-50%
Cc1nn(-c2ccccc2)nc1C(=O)c1c(C)[nH]n(-c2ccccc2)c1=O,5.2µM*,3.7µM*,?,20,6%,-26%
C=C1CCN(C(CC(C)C)C(=O)NCc2ccc(OC)cc2)S(=O)(=O)c2ccccc21 (centres undefined),.,.,-16%,.,0%,-10%
CCCCCCCCCCCCCCCC(=O)N[C@@H](COP(=O)(O)O)C(=O)O,-7%[4.12 µM],-5%[4.12 µM],.,.,4%,.
COc1ccc(-c2c(N)n[nH]c2C)cc1OC,8%,15%,-12%,0,5%,10%
COc1cccc(OC)c1C(=O)Nc1ccccc1N1CCCCC1,?,?,?,-51*,.,4%
CCc1ccc(C(=O)Nc2ccc(C)c(NS(C)(=O)=O)c2)cc1,-2%,-17%,?,?,0%,-53%
COc1ccc(/C=C2/C(=O)ON=C2C)cc1Br,?,?,1%,-88*,.,-10%
COc1cccc(N2CC(NC(=O)c3cccs3)CC2=O)c1 (centres undefined),3%,-8%,-1%,.,-13%,-8%
CN(C)c1ncnc2c1ncn2[C@H]1CN(Cc2ccc(Cl)cc2)C[C@@H](CO)O1,?,-19%,25%,23,.,4%
O=C(Cc1ccccc1F)Nc1nc(-c2ccc(F)cc2)cs1,8.2µM*,5.8µM*,-20%,-94*,-1%,-4%
COC(=O)C1(C(F)(F)F)C2C=CC(C2)N1S(=O)(=O)c1ccc(C)cc1 (centres undefined),23µM*,21µM*,12%,15,.,-11%
COC(c1ccc2c(c1)CN(C(=O)Cn1nc(C)c3ccccc3c1=O)CCO2)C1CCCCC1 (centres undefined),-2%[9.04 µM],-17%,.,.,.,.
O=C(N=Nc1c(O)n(C2OC(=O)c3ccccc32)c2ccccc12)c1ccco1 (centres undefined),.,.,.,.,3%,.
O=C(/C=C/c1ccc(N2CCCCC2)c([N+](=O)[O-])c1)c1ccc(O)cc1,?,18µM*,?,-95*,11%,-91%
O=C(CSc1cccc2cccc(Cl)c12)NCc1cccs1,?,26µM*,-4%,-5,.,-3%
